# Peg3 prom inh – inhibitors of Peg3 promoter. hit rate 1.7% among 360,000. inhibition, % at 20 µM. AID 588405. HeLa PEG-Prom luciferase reporter, luminescence, overnight;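 active = inhibition of at least 50% at 20 µM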
# CF NFkB block – blocks PAF-induced NF-kB reporter in cystic fibrosis cells | AID 588850 | inhibition, % at 5 µM | hit rate 0.86% among 360,000 | KKLEB NF-kB-GFP reporter, GFP fluorescence overnight;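 active = at least 50% inhibition at 5 µM, scaled per plate between neutral and stimulator controls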;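 also: PAF is a Pseudomonas aeruginosa culture filtrate used as stimulus; plate controls were PAF-stimulated DMSO wells for no effect and unstimulated DMSO wells for full effect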
# CHOP inh – CHOP inhibition in unfolded protein response. CHO-K1 CHOP-promoter luciferase, tunicamycin-induced, 15-18 h. inhibition, % at 10 µM. hit rate 3.8% among 220,000;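 active = compounds that reduced the stress-induced luciferase reporter signal by more than about 70% of percent inhibition, limit read from the data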;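 also: 0% = tunicamycin plus vehicle and 100% = wells without tunicamycin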
# MITF TRPM1 inh – inhibitors of MITF-driven TRPM1 promoter in melanoma cells. AID 488899. SK-MEL-5 TRPM1 promoter luciferase, 24 h. hit rate 0.83% among 330,000. inhibition, % at 12.5 µM;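 active = mean inhibition across replicates of 60% or more, whatever share of single replicates reaches that level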
# KKLEB tox – counter-screen for CF NF-kB inhibitors: cytotoxicity. hit rate 0.36% among 360,000. KKLEB CF airway cells viability, ATPlite luminescence, overnight; stronger effect = lower value; cells stimulated with P. aeruginosa culture filtrate. activity change (cytotoxicity), % at 5 µM;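 active = corrected activity change at or below -50% at 5 µM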
# HIF-2a inh – blocks HIF-2a reporter activity | 786-0 RCC cells HIF-2a reporter, luciferase luminescence, overnight | inhibition, % at 18.8 µM | hit rate 0.72% among 360,000;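 active = inhibition of the luminescence signal of 40% or more relative to plate controls, in a single-dose primary screen at 18.75 µM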
# The depositor's hits bear a star; ? = inconclusive; nt = no result shown. Rows were chosen to be rich in hits. Some 4.3% of all compounds tested hit in one or more screens of this group.
SMILES,Peg3 prom inh,CF NFkB block,CHOP inh,MITF TRPM1 inh,KKLEB tox,HIF-2a inh
CC(=O)c1ccc(N2CCN(c3ccc(S(=O)(=O)NCCCN(C)C)cc3[N+](=O)[O-])CC2)cc1,79*,8,18,4,-4,-6
O=C(CSc1ncnc2c1oc1ccccc12)Nc1cccc(C(F)(F)F)c1,16,0,79*,9,-1,6
COc1ccc(Cc2[nH]n3c(=O)cc(C(C)C)nc3c2-c2ccccc2)cc1,52*,9,3,23,-6,22
COc1ccc(C(=O)/C=C/c2ccc(OC)c(Cn3nnc4ccccc43)c2)cc1,52*,18,-80,24,-34,36
Cc1ccc(S(=O)(=O)N2[C@@H](CO)CO[C@H]2CC(=O)c2cccs2)cc1,nt,nt,nt,nt,nt,-9
Cc1cc(CSc2nc(C)cc(=O)[nH]2)c2ncccc2c1,11,-1,87*,1,2,14
NC(=O)c1ccc2c(=O)n3c(-c4cc(Cl)c(N)c(Cl)c4)csc3nc2c1,24,32,88*,7,-19,12
Cc1ccccc1-c1n[nH]c(=S)n1/N=C/c1c(C)nn(-c2ccccc2)c1C,14,12,30,-18,-4,7
COc1cc(/C=C/C(=O)NC(=O)c2ccccc2O)ccc1OC(C)=O,-164,-19,nt,-70,5,-170
COc1ccc(-c2nn(-c3ccccc3)cc2C(=O)OCC(=O)c2ccc(C)c([N+](=O)[O-])c2)cc1,17,-6,87*,0,17,5
Cc1cc(C(=O)NNS(=O)(=O)c2ccc(C(C)(C)C)cc2)nn1C(C)(C)C,12,11,22,-1,-10,16
CC(C)CC1C(=O)N(Cc2cn(CCC3OCCCO3)nn2)CCS(=O)(=O)N1Cc1ccc(-c2ccc(Cl)c(Cl)c2)cc1 (stereo unspecified),56*,35,nt,nt,-18,-32
COCCn1c(C)cc(/C=C2/NC(=O)N(c3ccc(Cl)cc3)C2=O)c1C,7,-5,8,-5,5,-3
Cc1ccccc1OCCCC(=O)Nc1ccc(S(=O)(=O)Nc2onc(C)c2C)cc1,2,13,nt,0,3,6
O=C(Cn1c(=O)c2cccn2c2cccnc21)N1CCN(c2ccc(Cl)cc2)CC1,6,8,nt,-15,-1,14
COc1ccccc1NC1=C(N2CCCCC2)C(=O)c2ccccc2C1=O,64*,0,-9,19,-6,-18
CC(C)Cn1c(N)c(C(=O)COC(=O)/C=C/c2ccccc2)c(=O)n(C)c1=O,23,16,nt,13,10,17
Cn1ncc2c(N3CCN(c4ccccc4F)CC3)ncnc21,-19,6,-3,-18,12,-57
CC(=O)OCC(=O)C1(O)CCC2C3CCC4=CC(=O)CCC4(C)C3C(O)CC21C (stereo unspecified),-3,60*,nt,-2,31,14
CN(CC(=O)Nc1ccc(F)cc1)C(=O)COC(=O)CNC(=O)c1sc2ccccc2c1Cl,-14,-6,nt,-2,0,-5
COc1cccc(N2CCN(CC(=O)Nc3ccccc3C(=O)NCCc3ccccc3)CC2)c1,-85,-14,nt,-8,10,-201
COc1ccc2c(c1)C(c1ccc(Cl)cc1)NC(=O)C2 (stereo unspecified),-6,-19,nt,0,-2,18
COc1cccc(C(O)c2nc(-c3ccc4ccccc4c3)cs2)c1 (stereo unspecified),-250,-12,nt,nt,3,-266
CCCS(=O)(=O)NC(=O)C1(C)CCN(C(=O)c2snnc2C)C1 (stereo unspecified),0,20,nt,nt,-6,1
O=C(NC(=S)NNC(=O)c1ccc(Cl)cc1Cl)c1cccnc1,-16,-7,34,3,2,-3
SMILES,Peg3 prom inh,CF NFkB block,CHOP inh,MITF TRPM1 inh,KKLEB tox,HIF-2a inh
CCN(CC(=O)Nc1ccc2c(c1)OCCO2)C(=O)/C=C/c1cccc(C(F)(F)F)c1,10,11,nt,-12,-8,-5
COC(=O)c1cc(S(=O)(=O)NCCc2ccc(Cl)cc2)c[nH]1,-330,51*,nt,nt,-8,18
CCOC(=O)c1sc(NC(=O)CSc2nc3c(c(=O)n2-c2ccc(C)cc2)SCC3)c(C(=O)OCC)c1C,-1,30,-6,nt,-60*,1
Cc1csc(=O)n1CCC(=O)OCC(=O)c1c(N)n(CC(C)C)c(=O)n(C)c1=O,7,25,nt,12,-11,-7
Fc1ccccc1CNC(=S)Nc1cccc(C(F)(F)F)c1,24,7,51,-2,10,1
CCCc1nc(SCC(=O)Nc2cc(Cl)ccc2OC)c2c(=O)n(C)c(=O)n(C)c2n1,nt,nt,79*,nt,nt,nt
Cc1cc(C(=O)O)ccc1-c1ccc(/C=C2\NC(=O)N(Cc3ccccc3Cl)C2=O)o1,2,14,73*,15,8,-2
O=C1C=C(NCc2ccccc2)c2ccccc2C1=O,17,30,-9,104*,6,19
Cc1cc(C)c(S(=O)(=O)NCC2CCC(C(=O)NCCCN3CCC(C)CC3)CC2)c(C)c1 (stereo unspecified),9,0,nt,7,7,-2
Nc1ccc(-c2nc3ccc(-c4nc5ccccc5o4)cc3[nH]2)cc1,73*,37,-22,-42,-76*,-275
CCc1ccc(S(=O)(=O)/N=C2\C=C(NS(=O)(=O)c3ccccc3)C(=O)c3ccccc32)cc1,-33,69*,nt,20,-10,-63
Cc1ccc(C(=O)NC(=C(Cl)Cl)S(=O)(=O)c2ccc(C)cc2)cc1,18,-16,9,0,-7,9
Cc1cnc(NC(=O)c2nn(C)cc2[N+](=O)[O-])s1,94*,16,-13,?,-3,-24
COC(=O)c1cn(-c2ccccc2)nc1-c1ccc(OC)cc1,12,2,38,-1,4,-8
COc1cc(C2C3=C(COC3=O)OC(C)(C)Oc3cc4c(cc32)OCO4)cc(OC)c1OC (stereo unspecified),-21,64*,nt,54,-40,23
COc1cccc(C(O)c2nc(-c3cncnc3)cs2)c1 (stereo unspecified),-9,-13,nt,nt,3,12
COc1ccc(C2=NN(C(=O)c3ccco3)C(c3ccco3)C2)cc1OC (stereo unspecified),-31,24,nt,34,-23,-36
CCN1C(=O)[C@@H]2[C@@H]3CN(S(=O)(=O)c4ccc(C)cc4)[C@@H](c4ccccc4)[C@@H]3C(=O)C[C@@H]2C1=O,4,-16,nt,nt,2,13
NC(Cc1ccccc1)c1csc(Nc2ccc(C(=O)c3ccccc3)cc2)n1 (stereo unspecified),66*,8,nt,nt,-19,4
CC(C)(C)CC(C)(C)c1ccc(O)c(CN2CCN(CCC#N)CC2)c1,13,6,73*,-24,1,19
CCN1CCN(c2ccc(S(=O)(=O)N3CCCCC3)cc2NC(=O)/C=C/c2ccc(OC(F)F)cc2)CC1,96*,17,nt,-20,-17,-14

# High-throughput results deposited in PubChem by several laboratories.
